Experiment [1] concerns Human papillomavirus type 1a protein E7 (residues 44-93). The experiment can be described thus: small molecules binding HPV E7 44-93 – biochemical, small-molecule microarray, residues 44-93, 635 nm fluorescence, primary screen (AID 1108).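 Note: E7 fragment applied at 1 µg/mL in TBST for 1 h at 4 C; score combines spot fluorescence with its signal to noise ratio.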 The following applies: fluorescence 635 nm, higher = more signal.
The nature of experiment [2]: hepatitis C replication reporter changes, two-sided – Huh7 cells, luciferase reporter, HCV replication inhibitor project, primary screen (AID 1109).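 Note: huh7 hepatoma cells harbouring a luciferase neomycin HCV replicon reporter; luciferase luminescence as measure of HCV replicon replication; test concentration not given here.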 The following applies: Huh7 HCV replicon luciferase reporter, 48 h; higher = more signal. In general terms: In a reporter assay the amount or activity of a reporter protein is the signal.
Experiment [3] has as its target Left-right determination factor 2 (Homo sapiens) (UniProt O00292). The experiment can be described thus: small molecules binding LEFTY2 protein – biochemical, small-molecule microarray, 635 nm fluorescence scan, primary screen (AID 1110). Particulars: higher = more signal.
Experiment [4] has as its target Calmodulin-1 (Homo sapiens) (UniProt P0DP23). The experiment can be described thus: small molecules binding calmodulin-1 with EGTA – biochemical, small-molecule microarray, Cy5-labelled CALM1, profiling panel (AID 1111).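 Note: labelled calmodulin applied in Tris saline Tween buffer holding calcium plus EGTA and DTT.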 The following applies: Cy5-CALM1 binding fluorescence, higher = more signal.
For experiment [5] the target is unchanged. The experiment can be described thus: small molecules binding Ca-loaded calmodulin-1 – biochemical, small-molecule microarray, Cy5-labelled CALM1, plus calcium, artefact control for SMM control-protein annotation, profiling panel (AID 1112).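 Note: score merges spot fluorescence with signal to noise from triplicate slides.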 Particulars: Cy5-CALM1 binding fluorescence, higher = more signal.
Experiment [6] is described as follows: probe aWnt5a binding to arrayed compounds – biochemical, biotinylated probe, 635/667 nm fluorescence, primary screen (AID 1113).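 Note: score merges 667 nm fluorescence intensity with signal-to-noise per printed feature.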 Particulars: small-molecule microarray, higher = more signal.
Experiment [7] can be described thus: probe aShh binding to arrayed compounds – biochemical, biotinylated probe, 635/667 nm fluorescence, primary screen (AID 1114).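 Note: probe is biotin-labelled aShh protein from a stem cell growth factor screen; measures binding of labelled protein to compounds printed on the slide; score merges feature fluorescence at 667 nm with signal-to-noise.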 The following applies: small-molecule microarray, higher = more signal.
A short description of experiment [8]: probe aNog binding to arrayed compounds – biochemical, biotinylated probe, 635/667 nm fluorescence, primary screen (AID 1115).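 Note: probe is biotinylated aNog protein used at 0.15 µg/mL for 1 h at 4 C; z-score combines 667 nm fluorescence of each spot with its signal to noise.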 The following applies: small-molecule microarray, higher = more signal.
The target in experiment [9] is Torsin-1A-interacting protein 1 (Homo sapiens) (UniProt Q5JTV8). The experiment in a line: compound microarray binding of lysate hLAP1 – cell lysate, small-molecule microarray, COS7 lysate, 635/667 nm fluorescence, primary screen (AID 1116). The following applies: 635 nm fluorescence, higher = more signal.
Chain of Torsin-1A-interacting protein 1 (Homo sapiens) (Q5JTV8 whole entry, looked up): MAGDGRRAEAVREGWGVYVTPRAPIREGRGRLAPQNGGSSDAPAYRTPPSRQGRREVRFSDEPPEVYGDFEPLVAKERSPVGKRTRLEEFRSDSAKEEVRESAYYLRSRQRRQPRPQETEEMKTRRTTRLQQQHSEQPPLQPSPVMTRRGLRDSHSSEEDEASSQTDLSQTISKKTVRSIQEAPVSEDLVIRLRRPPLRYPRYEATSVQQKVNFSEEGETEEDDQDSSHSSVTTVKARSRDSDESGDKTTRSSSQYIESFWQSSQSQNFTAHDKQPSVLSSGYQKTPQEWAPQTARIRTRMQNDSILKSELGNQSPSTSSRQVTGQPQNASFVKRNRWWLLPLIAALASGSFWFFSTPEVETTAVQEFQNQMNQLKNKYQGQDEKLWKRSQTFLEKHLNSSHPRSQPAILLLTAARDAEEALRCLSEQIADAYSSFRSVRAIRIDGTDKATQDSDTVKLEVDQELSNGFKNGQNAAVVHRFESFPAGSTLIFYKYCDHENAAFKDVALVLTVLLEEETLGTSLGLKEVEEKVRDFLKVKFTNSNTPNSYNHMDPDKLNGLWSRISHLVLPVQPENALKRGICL
Experiment [10] concerns the target Alpha-bungarotoxin (Bungarus multicinctus) (UniProt P60615). The experiment in a line: compounds binding labelled alpha-BTX control protein – biochemical, small-molecule microarray, Alexa647 label, 635/667 nm fluorescence, artefact control for SMM control protein annotation, profiling panel (AID 1117). Particulars: alpha-BTX-A647 binding fluorescence, higher = more signal.

For another experiment, the target named is Albumin (Bos taurus) (UniProt P02769). The experiment can be described thus: compounds binding labelled BSA control protein – biochemical, small-molecule microarray, Alexa647 label, 635/667 nm fluorescence, artefact control for SMM control protein annotation, profiling panel (AID 1118).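 Note: score merges 667 nm emission intensity and signal-to-noise per printed compound spot.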 The following applies: BSA-A647 binding, fluorescence 635 nm, higher = more signal.
Chain of Albumin (Bos taurus) (P02769 whole entry, looked up): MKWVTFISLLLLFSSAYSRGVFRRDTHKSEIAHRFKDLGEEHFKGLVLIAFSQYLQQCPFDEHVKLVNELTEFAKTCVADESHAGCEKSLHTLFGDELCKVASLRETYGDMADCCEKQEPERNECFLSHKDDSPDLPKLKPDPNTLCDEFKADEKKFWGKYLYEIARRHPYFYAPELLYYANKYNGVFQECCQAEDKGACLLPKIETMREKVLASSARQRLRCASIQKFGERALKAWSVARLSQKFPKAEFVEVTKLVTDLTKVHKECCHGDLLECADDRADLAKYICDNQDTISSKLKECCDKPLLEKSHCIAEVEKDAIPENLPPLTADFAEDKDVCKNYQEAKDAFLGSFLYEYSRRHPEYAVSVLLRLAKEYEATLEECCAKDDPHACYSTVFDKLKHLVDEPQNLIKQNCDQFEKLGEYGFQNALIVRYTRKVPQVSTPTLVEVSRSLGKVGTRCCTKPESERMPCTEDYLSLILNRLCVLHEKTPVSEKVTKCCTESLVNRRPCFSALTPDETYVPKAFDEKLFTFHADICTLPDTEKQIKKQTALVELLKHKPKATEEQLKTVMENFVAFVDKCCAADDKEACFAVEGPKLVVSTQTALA

Experiment [11] in a line: probe aXIP binding to arrayed compounds – biochemical, NeuroSMM set, 635/667 nm fluorescence, primary screen (AID 1119).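 Note: probe is the protein aXip251-270 applied at 1 µg/mL to compound-printed slides; binding of probe to printed compounds measured as 667 nm fluorescence plus signal to noise.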 Particulars: small-molecule microarray, higher = more signal, called active from +8 up or from −8 down.
Experiment [12] in a line: probe aNOTCH3 binding on compound microarray – biochemical, small-molecule microarray, 635/667 nm fluorescence, primary screen (AID 1120).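 Note: probe is a biotin-tagged antibody raised against NOTCH3 rather than NOTCH3 protein; score merges spot fluorescence near 667 nm with spot signal to noise.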 The following applies: higher = more signal.
A short description of experiment [13]: probe aNOTCH2 binding on compound microarray – biochemical, small-molecule microarray, 635/667 nm fluorescence, primary screen (AID 1121).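 Note: score merges feature fluorescence read at 667 nm with its signal to noise.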 Particulars: higher = more signal.
Experiment [14] deals with Carbonic anhydrase 2 (Homo sapiens) (UniProt P00918). The experiment can be described thus: compounds binding carbonic anhydrase 2 – biochemical, small-molecule microarray, Alexa647-labelled CAII, profiling panel (AID 1122). Particulars: CAII-A647 binding fluorescence, higher = more signal.
Experiment [15] can be described thus: COS7 lysate on small-molecule microarray, probe aHis, 635 nm (AID 1123).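 Note: z-score combines 667nm fluorescence intensity with signal-to-noise per printed compound spot.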 The following applies: COS7 cell lysate, fluorescence, higher = more signal.
A short description of experiment [16]: probe aLAP1 signal on lysate-treated microarray – cell lysate, small-molecule microarray, COS7 lysate, primary screen (AID 1124).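 Note: lysate comes from COS7 cells expressing LAP1 and is applied at 0.3 µg/mL; score merges spot fluorescence near 667 nm with signal-to-noise over triplicate slides.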 The following applies: probe aLAP1, fluorescence, higher = more signal.
In another experiment the test system is Sam68 (KHDRBS1). The experiment in a line: compounds binding KHDRBS1 protein – biochemical, small-molecule microarray, 635 nm fluorescence, primary screen (AID 1125).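 Note: score merges 667 nm channel intensity with signal to noise over triplicate slides.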 Particulars: higher = more signal.
Experiment [17] deals with Chordin-like protein 2 (CHRDL2). The experiment in a line: compounds binding chordin-like 2 – biochemical, small-molecule microarray, 635 nm fluorescence, primary screen (AID 1126).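 Note: printed compound slides probed with Chrdl2 protein at 4 µg/mL for 1 h at 4 C; score merges 667 nm emission intensity with signal to noise over three replicate slides.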 The following applies: fluorescence 635 nm, higher = more signal.
In experiment [18] the target is Concanavalin-A (Canavalia ensiformis) (UniProt P02866). The experiment in a line: compounds binding concanavalin A lectin – biochemical, small-molecule microarray, Alexa647 label, 635 nm, artefact control for SMM control protein annotation, primary screen (AID 1127).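 Note: z combines 667 nm emission intensity with signal-to-noise across three replicate slides.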 Particulars: ConA-A647 binding fluorescence, higher = more signal.
Chain of Concanavalin-A (Canavalia ensiformis) (P02866 whole entry, looked up): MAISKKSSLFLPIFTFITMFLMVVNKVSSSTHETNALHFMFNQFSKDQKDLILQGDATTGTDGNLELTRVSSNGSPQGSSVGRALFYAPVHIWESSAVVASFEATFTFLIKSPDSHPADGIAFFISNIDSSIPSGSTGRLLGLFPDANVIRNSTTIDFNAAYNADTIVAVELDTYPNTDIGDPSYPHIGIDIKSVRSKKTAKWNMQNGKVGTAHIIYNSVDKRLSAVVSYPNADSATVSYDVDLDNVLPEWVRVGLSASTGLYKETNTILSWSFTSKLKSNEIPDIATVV

Structures are written as SMILES. The source made the active and inactive calls.

Chain of Alpha-bungarotoxin (Bungarus multicinctus) (P60615 whole entry, looked up): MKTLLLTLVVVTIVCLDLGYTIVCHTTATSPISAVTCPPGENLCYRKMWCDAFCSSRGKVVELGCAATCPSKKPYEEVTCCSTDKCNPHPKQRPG
Chain of Left-right determination factor 2 (Homo sapiens) (O00292 whole entry, looked up): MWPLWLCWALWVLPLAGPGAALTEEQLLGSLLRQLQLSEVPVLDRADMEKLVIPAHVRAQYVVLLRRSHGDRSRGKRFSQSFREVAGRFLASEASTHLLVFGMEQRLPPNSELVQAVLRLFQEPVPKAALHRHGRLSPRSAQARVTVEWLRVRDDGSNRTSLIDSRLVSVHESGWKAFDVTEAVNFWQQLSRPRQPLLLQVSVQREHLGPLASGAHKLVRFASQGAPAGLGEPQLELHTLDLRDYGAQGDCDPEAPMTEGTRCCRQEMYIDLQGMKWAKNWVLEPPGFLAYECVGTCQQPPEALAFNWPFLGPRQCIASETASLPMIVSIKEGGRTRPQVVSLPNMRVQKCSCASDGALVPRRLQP

`CCOC(=O)C[C@H]1[C@H](OC(=O)c2ccccc2-c2ccccc2)[C@@H](NC(=O)c2ccc3ccccc3c2)c2cc(OCCCO)ccc2N1C(=O)c1ccc2ccccc2n1`: the composite z-score in experiment [1] is 1.12; in [3] it was 0.043; in experiment [4], 0.0796; in [5], -0.122; in [6], -0.0441; in experiment [7], -0.214. Besides, the composite z-score was -0.364 in experiment [8]; 0.4 in experiment [9]; 0.164 in [10]; 0.43 with Albumin (Bos taurus); 0.172 in [12]; -0.14 in experiment [13]. For the same compound, the composite z-score in experiment [14] was 0.124; in [15] it was 0.806; in experiment [16], -0.106; in the experiment with Sam68 (KHDRBS1), 0.744; in [17] it was -0.0077; in experiment [18] it was 0.406. Besides, in experiment [2], the z-score is -1.08. Besides, the composite Z-score in [11] was -0.666 (inactive).
For the compound `COC(=O)[C@@]1(Cc2ccc(OC)cc2)[C@H]2c3cc(C(=O)N4CCCC4)n(Cc4cc(F)cc5c4OCOC5)c3C[C@H]2CN1C(=O)c1ccccc1`, the composite z-score in experiment [1] is 0.756; in [3], -0.474; in [4], 1.37; in experiment [5], 0.365; in experiment [6], 0.223; in experiment [7], 0.108. Besides, the composite z-score in [8] worked out at 0.0549; in [9], 0.831; in [10], 0.408; in the experiment with Albumin (Bos taurus), 0.161; in experiment [12] it was 0.58; in experiment [13] it was 0.38. The composite z-score in [14] was 0.916; in experiment [15], 2.39; in [16], -0.429; in the experiment with Sam68 (KHDRBS1) it was -0.0061; in experiment [17], -0.974; in [18], 0.693. This compound gave a z-score in experiment [2] of -3.58. The composite Z-score in experiment [11] was -0.0345 (inactive).
As for `C=C(COC)/C(=C/C[C@H](OC(=O)c1ccncc1)c1cccc(OCCO)c1)c1cc(C(=O)OC)ccc1OC`, the composite z-score is -1.16 in experiment [1]; 0.229 in experiment [3]; -0.0871 in experiment [4]; -0.46 in experiment [5]; -0.156 in experiment [6]; -0.0769 in [7]. For the same compound, the composite z-score is -0.104 in experiment [8]; 0.516 in experiment [9]; 1.29 in [10]; 0.374 with Albumin (Bos taurus); -0.0006 in experiment [12]; -0.146 in experiment [13]. The composite z-score was 0.697 in experiment [14]; 0.75 in experiment [15]; 0.343 in experiment [16]; 0.908 in the experiment on Sam68 (KHDRBS1); -0.386 in experiment [17]; -0.163 in [18]. In experiment [2], this compound had a z-score of -1.67. In addition, the composite Z-score in [11] was 0.415 (inactive).
Turning to `CC(C)(C)OC(=O)CC[C@@]1(C(=O)NCCN2CCOCC2)N=C(c2ccc(OCCCO)cc2)O[C@@H]1c1ccccc1`, the composite z-score is 0.925 in [1]; 0.356 in [3]; 1.59 in experiment [4]; 0.53 in experiment [5]; 0.0095 in experiment [6]; -0.138 in [7]. Besides, the composite z-score in experiment [8] is -0.193; in experiment [9], 0.414; in experiment [10], 2.08; in the experiment with Albumin (Bos taurus), 1.03; in experiment [12], 0.209; in [13] it was 0.0129. Besides, the composite z-score in experiment [14] was 0.539; in experiment [15], 1.46; in experiment [16], 0.275; in the experiment on Sam68 (KHDRBS1), 1.3; in experiment [17] it was -0.0233; in experiment [18], 1.17. For the same compound, the z-score in [2] worked out at 0.988. The composite Z-score in experiment [11] is -0.548 (inactive).
Consider `CC(C)(C)N1CC=CC23O[C@@H]4/C=C\CCCOC(=O)C4[C@H]2C(=O)N(CCO)[C@@H]3C1=O` (stereo not given in full), for which the composite z-score in [1] is -0.365; in [3], -0.679; in [4], -0.0083; in experiment [5], 0.443; in experiment [6], -0.18; in experiment [7], 0.0121. Further, the composite z-score in experiment [8] was -0.261; in [9], -0.231; in experiment [10] it was -0.709; with Albumin (Bos taurus), 0.268; in experiment [12], -0.36; in [13] it was -0.204. For the same compound, the composite z-score is 0.872 in experiment [14]; 0.575 in [15]; 0.29 in [16]; -0.13 in the experiment with Sam68 (KHDRBS1); -0.0702 in experiment [17]; -0.0702 in experiment [18]. The compound further returned a z-score in experiment [2] of -0.95. Further, the composite Z-score in experiment [11] is 0.103 (inactive).
As to `O=C1C[C@@](C(=O)NC2CC2)(c2ccc([N+](=O)[O-])cc2)[C@@H](c2ccc(CO)cc2)N1CC12CC3CC(CC(C3)C1)C2`, the composite z-score in experiment [1] is 0.869; in [3], -0.523; in experiment [4] it was 0.557; in [5], -0.0787; in [6] it was -0.0751; in [7], -0.147. The composite z-score is 0.11 in experiment [8]; 0.471 in experiment [9]; 0.601 in experiment [10]; 0.374 with Albumin (Bos taurus); -0.0236 in [12]; -0.0091 in experiment [13]. Moreover, the composite z-score is 0.22 in experiment [14]; 0.681 in experiment [15]; -0.107 in [16]; 0.684 in the experiment with Sam68 (KHDRBS1); -0.203 in [17]; 1 in [18]. The compound also yielded a z-score in experiment [2] of -2.39. Further, the composite Z-score in [11] is -0.172 (inactive).

Source of the values: PubChem BioAssay.
